Test results reported in PubChem BioAssay (NCI).
The panel holds about 83,000 compounds, 20% with a hit somewhere; the sample as a whole holds those more often.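 Method: cells in 96-well plates; compound added at one concentration; 48 h incubation; percent growth measured; values under 10 scored active.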 Unmarked numbers belong to inactive results. The source made the active and inactive calls.

Test system: A498 renal
Assay: NCI-60 one-dose screen, 48 h (100 = growth as untreated, 0 = no growth, -100 = all killed)
Conditions: 10 µM unless noted
Protocol: Growth inhibition of the A498 human tumor cell line is measured as a screen for anti-cancer activity. Cells are grown in 96 well plates and exposed to the test compound for 48 hours. Compounds are tested at a single concentration, which is 10^-5 M for most compounds. The reported endpoint is percent growth (GI% or GIPRCNT), where numbers from 0 - 100% represent growth inhibition, and numbers from -100% - 0 represent cell death. For example, a value of 40 represents 60% growth inhibition. A value of 0 means no net growth occurred over the course of the experiment. A value of -40 indicates 40% of cells at the beginning of the experiment died by the end of the experiment. A value of -100 means all cells are dead at the end of the experiment.
NCI-60 Human Tumor Cell Lines Screen was performed using the standard one-dose NCI protocol, which is described in more detail at https://dtp.cancer.gov/discovery_development/nci-60/default.htm.
Compounds with GIPRCNT values below 10 were considered active. Activity score was based on GIPRCNT using the following formula: […]
Score is 0 for GIPRCNT values of 100 or above, 50 for GIPRCNT values of 0, and 100 for GIPRCNT values of -100.

Row | Structure (SMILES) | growth
1 | CC(=O)C(C(C)=O)C(c1ccccc1)C(C(C)=O)C(C)=O | 105%
2 | CN[C@@H]1C[C@H]2O[C@@](C)([C@@H]1OC)n1c3ccccc3c3c4c(c5c6ccccc6n2c5c31)C(=O)N[C@H]4O | -97.1% (active)
3 | CC(C)(C)c1ccc(Cn2cc(CSc3nc4ccccc4s3)nn2)cc1 | 87%
4 | C[C@@H]1COCCN1c1cc(C2([S@](C)(=N)=O)CC2)nc(-c2ccnc3[nH]ccc23)n1 | -21.2% (active)
5 | O=C(CNc1nnc(-c2ccc(Cl)cc2)o1)Nc1ccc(-c2nc3ccccc3s2)cc1 | 82%
6 | Cc1cc2c(F)c(Oc3ncnn4cc(OC[C@@H](C)OC(=O)[C@H](C)N)c(C)c34)ccc2[nH]1 | 21.7%
7 | O=C(COc1ccc(/C=C2\Cc3ccc(Cl)cc3C2=O)cc1)Nc1nccs1 | 127%
8 | Cn1ccnc1C(=O)/C=C/c1ccc(CC(=O)Nc2ccc(S(F)(F)(F)(F)F)cc2)cc1 | 13.5%
9 | COC(=O)[C@H](C)NC(=O)[C@@H](OC)[C@@H]1Cc2cc3cc(OC4CC(OC5CC(O)C(O)C(C)O5)C(O)C(C)O4)c(C)c(O)c3c(O)c2C(=O)[C@H]1OC1CC(OC2CC(OC3CC(C)(O)C(O)C(C)O3)C(O)C(C)O2)C(O)C(C)O1 (stereo not given in full) | -66.5% (active)
10 | COC(=O)[C@@H](NC(=O)[C@@H](OC)[C@@H]1Cc2cc3cc(OC4CC(OC5CC(O)C(O)C(C)O5)C(O)C(C)O4)c(C)c(O)c3c(O)c2C(=O)[C@H]1OC1CC(OC2CC(OC3CC(C)(O)C(O)C(C)O3)C(O)C(C)O2)C(O)C(C)O1)C(C)C (stereo not given in full) | -83.2% (active)
11 | COC(=O)[C@@H](C)CNS(=O)(=O)N(c1cc(C(F)(F)F)cc(C(F)(F)F)c1)C1CCN(Cc2ccc(F)cc2)CC1 | 66%
12 | O=c1[nH]c(N2CCOCC2)nc2scc(-c3ccccc3)c12 | 104%
13 | C[C@@H](Oc1cc(C(=O)Nc2ccc(C(=O)N3CCN(C)CC3)cc2)nnc1N)c1c(Cl)ccc(F)c1Cl | 65%
14 | COc1cc2c(c(OC)c1)C1c3ccccc3NC(=O)N1CC2 (stereo not given) | -7.8% (active)
15 | C=C1[C@@H](O)C[C@H]2C(C)(C)C[C@H](Cl)C[C@]2(C)[C@H]1C[C@H](O)[C@H]1CC(=O)NC1=O | -76% (active)
16 | O=c1nc2c(-c3nc4ccccc4s3)n[nH]n2c2sc3c(c12)CCCC3 | 103%
17 | Nc1nc(N)c2nc(-c3cccc(O)c3)c(-c3cccc(O)c3)nc2n1 | 74.9%
18 | CCCC(=O)OCC1OC(n2cnc3c(=S)nc[nH]c32)C(OC(=O)CCC)C1OC(=O)CCC (stereo not given) | 30.8%
19 | CC(C)(C)c1nc(-c2cccc(NS(=O)(=O)c3c(F)cccc3F)c2F)c(-c2ccnc(N)n2)s1 | 135%
20 | Nc1nc(Nc2ccccc2)c(C=Nc2ccccc2)c(=O)[nH]1 | 86.3%

Row | Structure (SMILES) | growth
21 | COc1ccc(Cl)c(Nc2nc3ccccc3nc2NS(=O)(=O)c2cccc(NC(=O)C(C)(C)N)c2)c1 | -33.2% (active)
22 | COc1cc(Nc2ncc(F)c(Nc3ccc4c(n3)N(COP(=O)(O)O)C(=O)C(C)(C)O4)n2)cc(OC)c1OC | -70.9% (active)
23 | Cc1nc(N)sc1-c1ccnc(Nc2ccc(N3CCOCC3)cc2)n1 | 32.6%
24 | CC/C(=C(\c1ccc(OCCN2CCCCCCC2)cc1)c1ccc(OC(=O)C2CCCCC2)cc1)c1ccc(Cl)cc1 | 63.7%
25 | OCCNC(=S)Nc1ccc(-c2nc(N3C[C@H]4CC[C@@H](C3)O4)c3cccn3n2)cc1 | -37.5% (active)
26 | CC(=O)C1CC(C)CCC1C(C)C (stereo not given) | 92.4%
27 | O=C(Cn1ccnc1)Nc1ccc(-c2nc3ccccc3s2)cc1 | 57.5%
28 | CN(N)c1nc2sc3c(c2c(=O)[nH]1)CCCC3 | 101%
29 | Cn1cnc(-c2cc3nccc(Oc4ccc(NC(=S)NC(=O)Cc5ccccc5)cc4F)c3s2)c1 | 62.9%
30 | Cn1cc(-c2ncnc3ccc(-c4cnc(Cl)c(NS(C)(=O)=O)c4)cc23)c2ccccc21 | -42.7% (active)
31 | O=C(c1ccc(/C=C/c2n[nH]c3ccccc23)cc1)N1CCNCC1 | 37.9%
32 | COc1ccc(C(=O)c2cc(OC)c(OC)c(OC)c2)cc1/C=C/C(=O)c1ccc(F)cc1 | 80.9%
33 | CCN(CC)CCCC(C)Nc1cc(-c2ccc(C(F)(F)F)cc2)c(C#N)c2nc3ccccc3n12 (stereo not given) | 87.5%
34 | COc1cc2ncnc(Nc3ccc(O)cc3)c2cc1OC | 81.3%
35 | CC(=O)Oc1ccccc1C(=O)N=C1[Se]CCN1C(=O)c1ccccc1OC(C)=O | -94% (active)
36 | Nc1nc(N)c2cc(CNc3ccc(C(=O)NC(CC(=O)O)C(=O)O)cc3)ccc2n1 (stereo not given) | 19.1%
37 | COC(=O)N[C@@H](C)CNc1nccc(-c2cn(C(C)C)nc2-c2cc(Cl)cc(NS(C)(=O)=O)c2F)n1 | 31.9%
38 | Cn1nccc1Nc1nccc(-c2ccn([C@H](CO)c3ccc(Cl)c(F)c3)c(=O)c2)n1 | 70.5%
39 | CN1CCN(c2ccc(C(=O)Nc3n[nH]c4ccc(Cc5cc(F)cc(F)c5)cc34)c(NC3CCOCC3)c2)CC1 | -54.8% (active)
40 | CC(=Nc1ccccc1)C1=C(O)C(Cc2ccccc2)NC1=O (stereo not given) | -22.1% (active)
